Reference: PubChem BioAssay (Tox21)
Records with an inconclusive call do not appear. Entries that show only a call come without a potency. The source made the active and inactive calls. Calls follow the shape of the dose curve; as a rule, active = well fitted cell-killing curve with a large enough effect in the repeat runs; inconclusive = weak or mixed curves, or effect the other way; inactive = flat fitted curve, though single readings scatter.

Assay: qHTS RealTime-Glo MT Cell Viability Assay in HepG2 cells - 40 hour (AID 1224870); also: nearly all actives have a fitted effect of over 50% in size
Conditions: RealTime-Glo luminescence; series mostly up to 76.8 µM
Procedure, shortened: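 HepG2 cells (600/well) mixed with RealTime-Glo MT reagent, settled 5 h at 37 C/5% CO2 before compound addition. Nonlytic NanoLuc luminescence from viable-cell prosubstrate reduction read repeatedly during 40 h treatment at 37 C.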

Row | SMILES | Potency | activity change, negative = cytotoxic
1 | CCCCCl | inactive | –
2 | CC(C)(C)NCC(O)c1cc(Cl)c(N)c(C(F)(F)F)c1 (stereo not drawn) | inactive | –
3 | O=C(Cc1ccccc1)OCCc1ccccc1 | inactive | –
4 | N#CC(C#N)=C(C#N)C#N | inactive | –
5 | O=C(O)COc1cc(Cl)c(Cl)cc1Cl | inactive | –
6 | CCCC(C)(COC(N)=O)COC(=O)NC(C)C (stereo not drawn) | inactive | –
7 | CN1CC[C@]23c4c5ccc(O)c4O[C@H]2[C@@H](O)C=C[C@H]3[C@H]1C5 | inactive | –
8 | CCOP(=S)(S)OCC | inactive | –
9 | C=CCc1ccccc1O | inactive | –
10 | CC(C)(C)OOC(C)(C)CCC(C)(C)OOC(C)(C)C | inactive | –
11 | O=S(=O)(c1ccccc1)c1ccccc1 | inactive | –
12 | Nc1c(Br)cc(Br)c2c1C(=O)c1ccccc1C2=O | – | 16.3% [at 15.8 µM] (inactive)
13 | COc1cc(CC(C)N)c(OC)cc1Br (stereo not drawn) | inactive | –
14 | O=C(O)c1ccc(=O)[nH]c1 | inactive | –
15 | CCNC(=O)NC(=O)/C(C#N)=N/OC | inactive | –
16 | C=CCOCC1CO1 (stereo not drawn) | inactive | –
17 | CCCSP(=S)(OCC)Oc1ccc(SC)cc1 (stereo not drawn) | inactive | –
18 | CCOP(=S)(OCC)Oc1ccc(S(C)=O)cc1 (stereo not drawn) | inactive | –
19 | C=C(C)C(=O)OCCCCOC(=O)C(=C)C | inactive | –
20 | C=C(Cl)Cl | inactive | –
21 | Clc1ccc(Cl)c(Cl)c1 | inactive | –
22 | NNCCO | inactive | –
23 | O=C(N[C@H]1CN2CCC1CC2)c1ccc2c(c1)OCCO2 | inactive | –
24 | ClCc1ccccc1Cl | inactive | –
25 | Nc1ccccc1C(=O)OCCc1ccccc1 | inactive | –
26 | O=C=NC1CCCCC1 | inactive | –
27 | c1ccc2c(c1)sc1ccccc12 | inactive | –
28 | N#CC1(N=NC2(C#N)CCCCC2)CCCCC1 | inactive | –
